Source: PubChem (several laboratories)
GIRK2 act: Activates human GIRK2-containing potassium channels. HEK293 GIRK2/NPY4 cells, thallium flux fluorescence. P48051. 34,000 tested, under 10 active. activation (% efficacy), % for hits at 37.5 µM. AID 1259324;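 active = primary screen hit, no activity in plain HEK293 cells, and in GIRK2-only cells above 5% efficacy rising with concentration; inactive = the rest, including fluorescent compounds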;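 also: efficacy is normalized control-subtracted fluorescence 15 s after thallium addition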
AMPAR-TARP mod: GluA2-stargazin AMPA receptor complex modulation; actives 3.5% (n = 40,000); calls only at 30 µM; HEK293 GluA2+stargazin, membrane potential dye (FDSS), glutamate EC50; hits were called plate by plate, in both directions;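 active = any of four per-well response measures lying three or more SD from its plate-wide compound average, in either direction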
Target sequence (O88602 whole entry, looked up): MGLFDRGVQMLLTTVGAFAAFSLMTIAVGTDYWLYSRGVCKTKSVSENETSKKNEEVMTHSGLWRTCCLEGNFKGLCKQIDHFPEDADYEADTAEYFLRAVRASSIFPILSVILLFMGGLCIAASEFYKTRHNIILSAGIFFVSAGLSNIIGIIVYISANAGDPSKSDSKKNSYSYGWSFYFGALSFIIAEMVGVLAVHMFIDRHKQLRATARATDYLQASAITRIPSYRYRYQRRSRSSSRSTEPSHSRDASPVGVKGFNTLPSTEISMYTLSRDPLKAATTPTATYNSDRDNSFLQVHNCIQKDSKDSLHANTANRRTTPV
Target sequence (P19491 whole entry, looked up): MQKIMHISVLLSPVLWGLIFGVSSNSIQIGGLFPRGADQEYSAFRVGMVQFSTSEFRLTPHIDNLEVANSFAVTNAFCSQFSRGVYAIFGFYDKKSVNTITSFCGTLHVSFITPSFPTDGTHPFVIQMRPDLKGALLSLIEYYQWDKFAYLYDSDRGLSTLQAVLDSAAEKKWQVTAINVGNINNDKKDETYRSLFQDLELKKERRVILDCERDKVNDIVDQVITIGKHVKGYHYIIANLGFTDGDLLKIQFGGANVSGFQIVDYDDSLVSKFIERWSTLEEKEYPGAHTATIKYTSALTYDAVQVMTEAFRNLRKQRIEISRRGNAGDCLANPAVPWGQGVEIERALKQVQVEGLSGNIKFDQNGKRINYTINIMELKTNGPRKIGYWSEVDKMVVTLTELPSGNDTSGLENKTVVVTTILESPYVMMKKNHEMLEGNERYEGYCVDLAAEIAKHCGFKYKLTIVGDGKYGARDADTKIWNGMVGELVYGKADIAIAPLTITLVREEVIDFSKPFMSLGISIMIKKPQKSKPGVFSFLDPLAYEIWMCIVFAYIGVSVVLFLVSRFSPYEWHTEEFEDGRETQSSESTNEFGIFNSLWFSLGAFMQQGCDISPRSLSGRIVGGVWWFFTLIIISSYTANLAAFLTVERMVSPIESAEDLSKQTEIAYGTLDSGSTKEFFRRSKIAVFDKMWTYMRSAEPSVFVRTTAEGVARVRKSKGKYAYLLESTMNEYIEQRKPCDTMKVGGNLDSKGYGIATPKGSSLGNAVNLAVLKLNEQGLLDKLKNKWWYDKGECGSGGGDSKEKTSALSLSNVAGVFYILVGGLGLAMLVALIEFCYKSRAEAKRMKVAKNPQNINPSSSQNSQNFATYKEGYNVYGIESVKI
Each line names hits and unclear results; the compound was inactive in the other large screens. This is one part of a sample in which hits are shown more often than they occur.

CCOc1ccc(S(=O)(=O)N2CCCC(C)C2)c2ccccc12 (stereo not drawn)	none (no result: GIRK2 act)
O=C(NCCc1ccccc1)C(=O)c1cn(CC(=O)N2CCOCC2)c2ccccc12	AMPAR-TARP mod active (no result: GIRK2 act)
COc1ccc(CC(=O)N2CCC(c3nnc(C4CC4)o3)CC2)cc1	none
Cc1ccccc1NC(=O)CSc1nc(-c2ccccc2)[nH]c1S(=O)(=O)c1ccccc1	none
CSc1ccccc1NC(=O)C(=O)NCCc1ccc(Cl)cc1	AMPAR-TARP mod active
COc1ccc(OC)c(NC(=O)/C(C#N)=C/c2ccc(C(C)C)cc2)c1	none
COc1ccccc1-c1nnc(NC(=O)Cc2ccc(S(C)(=O)=O)cc2)o1	AMPAR-TARP mod active (no result: GIRK2 act)
CC(O)(CNC(=O)COc1ccc2ccccc2c1)c1ccccc1 (stereo not drawn)	none
CCN(CC)C(=O)Cn1cc(C(=O)C(=O)N(Cc2ccccc2)C(C)C)c2ccccc21	AMPAR-TARP mod active (no result: GIRK2 act)
Cc1ccc(S(=O)(=O)Nc2ccccc2C(=O)Nc2ccc(C)cc2C(=O)c2ccccc2)cc1	none (no result: GIRK2 act)
CCOCCCNS(=O)(=O)c1cc(Cl)c(C)cc1OC	AMPAR-TARP mod active (no result: GIRK2 act)
Cc1ccnc(C(=O)Nc2ccncc2)n1	AMPAR-TARP mod active
COc1ccccc1CCNC(=O)CC1CCCCN1S(=O)(=O)c1ccc(C)cc1 (stereo not drawn)	AMPAR-TARP mod active (no result: GIRK2 act)
CCOC(=O)c1sc(NC(=O)C2CCCN2S(C)(=O)=O)c(C(=O)OCC)c1C (stereo not drawn)	none
CCn1nc(C)cc1C(=O)N(CCCN(C)C)c1nc2c(OC)ccc(Cl)c2s1	none
O=C(NCC1(O)CCCC1)c1cccs1	none
O=C1CC(c2nc3ccccc3n2Cc2ccccc2)CN1Cc1ccccc1 (stereo not drawn)	AMPAR-TARP mod active (no result: GIRK2 act)
COc1ccc(N2CCN(C(c3cccs3)C(C)NS(=O)(=O)c3ccc(Cl)cc3)CC2)cc1 (stereo not drawn)	AMPAR-TARP mod active (no result: GIRK2 act)
Cc1ccc(S(=O)(=O)Nc2nc(CCC(=O)Nc3cccc(F)c3)cs2)cc1	none
CCc1cccc2sc(N(Cc3ccncc3)C(=O)c3ccc(C#N)cc3)nc12	AMPAR-TARP mod active
COc1ccccc1NC(=O)CSc1ccc(-c2cc(OC)c(OC)c(OC)c2)nn1	none
CC(=O)Nc1ccc(NC(=O)CCNS(=O)(=O)c2ccc(C)cc2)cc1	none (no result: AMPAR-TARP mod)
O=C(NCCOc1cccc(C(F)(F)F)c1)c1ccc(Cl)c([N+](=O)[O-])c1	none
CS(=O)(=O)c1ccc(Nc2nc(CC(=O)NC3CCCC3)cs2)cc1	none
CS(=O)(=O)c1ccc(C(=O)Nc2nnc(-c3ccc(Br)s3)o2)cc1	none
CC(=O)Nc1cccc(NC(=O)C2(c3ccc(F)cc3)CC2)c1	none (no result: AMPAR-TARP mod)
O=C(/C=C/c1ccccc1)Nc1ccc2c(c1)N(C(=O)c1ccccc1)CCC2	AMPAR-TARP mod active
O=C1c2cc(NC(=O)C3(c4cccs4)CCCC3)ccc2OCCC2CCCCN12 (stereo not drawn)	AMPAR-TARP mod active
COc1cc2ccccc2cc1C(=O)Nc1cc(C)nn1C(C)C	none
COc1ccccc1CNC(=O)CC1CCCCN1S(=O)(=O)c1ccc(C)cc1 (stereo not drawn)	AMPAR-TARP mod active (no result: GIRK2 act)
CCOC(=O)N1CCc2c(sc(NC(=O)c3ccnn3CC)c2C(=O)OC)C1	AMPAR-TARP mod active
COc1ccc(S(=O)(=O)N2c3ccccc3CC2C(N)=O)cc1C (stereo not drawn)	none
COc1ccc(-c2nnc3ccc(OCCNC(=O)c4ccco4)nn23)cc1	AMPAR-TARP mod active
CNC(=O)CSc1nc(-c2ccccc2)c(NC(=O)CCc2ccccc2)s1	AMPAR-TARP mod active
COCCn1c(=NC(=O)c2cc(C)no2)sc2cc(OC)ccc21	none
O=C(NCC1(O)CCOCC1)C(=O)Nc1ccc2c(c1)OCCO2	none
O=[N+]([O-])c1ccc(O)c(/C=C/c2ccc3cccc(O)c3n2)c1	none (no result: GIRK2 act)
O=c1ccc2ccc(Oc3ncnc4scc(-c5ccc(Br)cc5)c34)cc2o1	none (no result: GIRK2 act)
COc1ccc(-c2nnc(NC(=O)c3cccc(S(=O)(=O)C(C)C)c3)o2)c(OC)c1	AMPAR-TARP mod active
COCCNC(=O)NCC1(c2cccs2)CC1	AMPAR-TARP mod active
COc1ccc(NC(=O)c2cc(=O)c(OC)co2)c(OC)c1	AMPAR-TARP mod active
CC(=O)N1CCc2c(sc(NC(=O)c3cc(C)no3)c2C#N)C1	none
COc1ccc(CCC(=O)NCCn2ncc3c(N4CCCCC4)ncnc32)cc1	AMPAR-TARP mod active
O=C(NCc1cccs1)NCC1CCN(C(=O)c2cc3ccccc3o2)CC1	none
CCOCC(=O)N1c2ccccc2CC1C(=O)NC (stereo not drawn)	none
O=C(Cc1csc(Nc2ccccc2)n1)NCCc1ccccc1	none
COc1cccc(S(=O)(=O)N2CCN(c3ccccc3)CC2)c1	none
COc1coc(C(=O)Nc2nc3ccc(Cl)cc3s2)cc1=O	AMPAR-TARP mod active
O=C(NCCN1CCOCC1)c1ccc(Cl)c(S(=O)(=O)N2CCCCC2)c1	none (no result: GIRK2 act)
COc1ccc(-c2ccc(N3CCC(C(=O)NC4CC4)CC3)nn2)cc1	AMPAR-TARP mod active
CC(C)n1c(=O)c2nscc2n(CC(=O)Nc2ccc3c(c2)OCCO3)c1=O	none
COc1ccc(C)c2sc(N(CCN3CCOCC3)C(=O)c3ccc(Cl)cc3)nc12	none (no result: GIRK2 act)
CCOC(=O)c1c(NC(=O)c2ccn(C)n2)sc2c1CCN(C(C)=O)C2	AMPAR-TARP mod active
O=C(Nc1ccccc1C(F)(F)F)N1CCC(c2nnc(-c3ccco3)o2)CC1	none
Cc1ccc(OCCCC(=O)Nc2nccs2)c(C)c1	none
COC(=O)c1ccccc1NC(=O)Cn1cc(-c2ccccc2)c(N2CCOCC2)n1	AMPAR-TARP mod active
O=C(CCc1ccccc1)NCCn1ncc2c(N3CCCC3)ncnc21	none
Cc1ccc(NC(=O)Nc2ccc(Nc3cc(-n4ccnc4)ncn3)cc2)cc1F	none
COc1ccc(Br)cc1C1SCCN1S(=O)(=O)c1cccc(C)c1 (stereo not drawn)	AMPAR-TARP mod active (no result: GIRK2 act)
CCNC(=O)CSc1nc(-c2ccccc2)c(NC(=O)CCc2ccc(OC)cc2)s1	none
COc1ccc(S(=O)(=O)N2CCCOC2CNC(=O)C(=O)NC2CCCCC2)cc1OC (stereo not drawn)	none (no result: GIRK2 act)
O=C(CCSc1ccccc1)Nc1cc(-c2cccs2)nn1CCO	AMPAR-TARP mod active
O=C(CCCS(=O)(=O)c1ccc(Cl)cc1)Nc1nc2ccc([N+](=O)[O-])cc2s1	none (no result: GIRK2 act)
Cc1ccc(-c2nn(C)c(=O)c3ccccc23)cc1CNS(C)(=O)=O	none (no result: GIRK2 act)
COc1ccc(S(=O)(=O)Nc2nc(C(=O)Nc3ccc(Cl)cc3)cs2)cc1	none
CC(=O)N1CCc2ccc(NC(=O)c3ccc(F)c(F)c3)cc21	none
O=C(COc1ccccc1C1CC(c2ccccc2)=NN1C(=O)c1ccccc1)N1CCOCC1 (stereo not drawn)	AMPAR-TARP mod active (no result: GIRK2 act)
O=C1S/C(=C\c2cccc([N+](=O)[O-])c2)C(=O)N1c1ccc(F)cc1	AMPAR-TARP mod active
O=C(Cc1ccc(Cl)cc1)NCCn1ncc2c(NCc3ccc(F)cc3)ncnc21	none (no result: GIRK2 act)
O=C(Cn1c(=O)n(C2CC2)c(=O)c2nscc21)Nc1ccc(F)c(Cl)c1	AMPAR-TARP mod active
CSCCn1c(=NC(=O)c2cc(C)no2)sc2ccccc21	none
O=C(Nc1onc2c1CSC2)c1cnc2ccccc2n1	none
O=S(=O)(c1cccs1)N1CCC(Cn2c(C(F)(F)F)nc3ccccc32)CC1	AMPAR-TARP mod active
CC(C)CCN1C(=O)C(C)(C)COc2ccc(NC(=O)COc3ccc(Cl)cc3)cc21	none (no result: GIRK2 act)
CCc1ccc(Oc2cc(N3CCC(C(=O)NCc4ccccc4)CC3)ncn2)cc1	none
Cc1c(Cl)cccc1NC(=O)Cc1cc(-c2ccc3c(c2)CC(C)O3)on1 (stereo not drawn)	none
O=C(NCCc1c[nH]c2ccccc12)C(=O)Nc1ccc(F)c([N+](=O)[O-])c1	none
CNS(=O)(=O)c1ccc(C(=O)Nc2cccc(C(F)(F)F)c2)o1	AMPAR-TARP mod active
